TDP1 cell noCPT = qHTS for Inhibitors of human tyrosyl-DNA phosphodiesterase 1 (TDP1): qHTS in cells in absence of CPT | 420,000 compounds, 15% hits | DT40 Tdp1-/- hTDP1 cells, no CPT, ATP luminescence, 48 h | Potency, µM (top dose mostly 46.2 µM), for inactives: at the top dose activity change, negative = growth inhibition, hits mostly inhibitors | AID 686978, 2013; further: potency means the concentration at half of the fitted maximal effect; nearly all actives have a fitted effect of over 55% in size
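Camptothecin absent (DMSO only). Human TDP1-complemented DT40 knockout cells, 400 cells/well, 37 °C for minimum 48 hr; ATP measured via CellTiter-Glo, 30 min dark incubation, luminescence.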
TDP1 block = inhibitors of human tyrosyl-DNA phosphodiesterase TDP1; recombinant TDP1, AlphaScreen DNA substrate cleavage; Potency, µM (titrated, usually from 130 µM), inactives show at the top dose activity change, negative = inhibition, most hits filed as inhibitors; 350,000 compounds, 0.28% hits; further: potency means the concentration at half of the fitted maximal effect; nearly all actives have a fitted effect of over 40% in size
Target sequence (Q9NUW8 whole entry, looked up): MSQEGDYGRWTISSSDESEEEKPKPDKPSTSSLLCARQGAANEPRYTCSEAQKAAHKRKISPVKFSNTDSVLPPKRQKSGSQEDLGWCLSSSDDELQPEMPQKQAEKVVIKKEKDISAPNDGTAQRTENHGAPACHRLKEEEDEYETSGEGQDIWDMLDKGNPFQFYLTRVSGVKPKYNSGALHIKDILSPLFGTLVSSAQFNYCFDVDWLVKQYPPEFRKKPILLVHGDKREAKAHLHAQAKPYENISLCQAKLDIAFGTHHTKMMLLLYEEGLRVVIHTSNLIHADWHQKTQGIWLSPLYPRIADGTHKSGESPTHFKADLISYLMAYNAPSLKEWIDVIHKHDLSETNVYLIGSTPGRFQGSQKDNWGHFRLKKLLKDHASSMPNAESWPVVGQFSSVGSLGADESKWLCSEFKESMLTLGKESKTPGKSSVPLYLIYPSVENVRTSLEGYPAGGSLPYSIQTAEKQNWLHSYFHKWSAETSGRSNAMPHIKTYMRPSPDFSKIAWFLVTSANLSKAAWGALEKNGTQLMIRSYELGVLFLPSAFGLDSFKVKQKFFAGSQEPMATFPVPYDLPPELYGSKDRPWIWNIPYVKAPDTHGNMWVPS
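AlphaScreen read-out: signal falls as enzyme removes the 3' tyrosine-FITC from a 5'-biotinylated DNA oligo (15 nM, 5 min, RT). Enzyme was E. coli-made recombinant Tdp1 at 1 nM, exposed to compound for 15 min beforehand; beads 10 ug/ml, 10 min.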
ELG1 repair inh = ELG1-dependent DNA repair inhibition. HEK293T ELG1-luciferase reporter, luminescence, 16 h; DNA damage induced by 5-fluorouridine. Potency, µM (doses to about 46.1 µM), for the others: at the highest dose activity change, negative = inhibition, usual class: inhibitors. 330,000 compounds, 2.3% hits. AID 504467; further: potency means the concentration at half of the fitted maximal effect; nearly all actives have a fitted effect of over 55% in size
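Overnight (16 hr) co-exposure of 2,000 cells/well to 5-fluorouridine and compound at 37 °C preceded detection. Luciferase was quantified via ONE-Glo luminescence; loss of signal denotes inhibition.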
IL-1B inflam inh = inhibitors of inflammasome signaling (IL-1 beta secretion) | THP-1 LPS/ATP IL-1B secretion, AlphaLISA, 16 h; active compounds read low | activity change, % at 57.5 µM | 360,000 compounds, 4.7% hits | AID 743279; in the data active means activity change below about -50%; inconclusive means mostly about -30% to -49%
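THP-1 cells pretreated 1 hr with compounds (up to 57.5 uM final), then stimulated with LPS (250 ng/mL final) plus ATP (1.25 mM final); secreted IL-1B measured by AlphaLISA after 16 hr, decreased signal indicating inhibition.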
Giardia killer = Giardia lamblia killing; Giardia lamblia trophozoite viability; activity change, % at 7.66 µM, hits read low; AID 540267; 340,000 compounds, 0.15% hits; in the data active means activity change below about -80%; inconclusive means between about -30% and that limit;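 further: parasites exposed to compound for two days anaerobically before the ATP read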
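Viability, read as ATP luminescence: trophozoites at 100 cells/well, compound added, 48 hrs anaerobic at 37 deg C, then 15-30 min room-temperature development before reading.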
TDP1 cell CPT = DT40-hTDP1 cell growth loss with CPT; chicken DT40 Tdp1-/-;hTDP1 cells + 20 nM CPT, ATP luminescence, 48 h; 420,000 compounds, 12% hits; AID 686979; Potency, µM (top dose mostly 46.2 µM), for the others: top-dose activity change, negative = growth inhibition, actives largely listed as inhibitors; further: potency means the concentration at half of the fitted maximal effect; nearly all actives have a fitted effect of over 55% in size
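Chicken DT40 Tdp1-/- cells complemented with human TDP1, 400 cells/well, exposed to compounds plus 20 nM camptothecin for at least 48 h at 37 C; viability read as ATP content by CellTiter-Glo luminescence.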
Active calls of the source: *; i = inactive; ? = inconclusive; nt = no result shown; ! = not confirmed by another sample; [ ] = dose if it differs, or a comment. Rows were chosen to be rich in hits. Some 19% of all compounds tested hit in one or more screens of this group. Unless noted, the call rests on the fitted dose curve; in most records, active means well fitted curve in the direction sought with a large enough effect; inconclusive means small, poorly fitted or top-dose-only effect, or another doubt; inactive means no such curve, though single readings can be large; an effect the other way counts as inactive or inconclusive. On the % scale 0 is the no-effect control and ±100 the full control effect.

SMILES	TDP1 cell noCPT	TDP1 block	ELG1 repair inh	IL-1B inflam inh	Giardia killer	TDP1 cell CPT
O=c1[nH][nH]c(-c2ccccc2O)c1C(C[N+](=O)[O-])c1ccc(Br)cc1 (centres undefined)	2.6µM*	11%	?	?	19	3.3µM*
C[C@H]1COC(=O)[C@H](Cc2ccc(F)cc2)C/C=C\C[C@H](CC(=O)NCCO)C(=O)N1	-4%	0%	?	3	14	-26%
COc1cccc(C(=O)N2CCc3c(C(=O)NC(C)c4ccco4)c(OC)cc(=O)n3CC2)c1OC (centres undefined)	1%	nt	nt	nt	nt	9%
O=C(NCc1ccc(F)cc1)c1ccc(CSc2nc3ccncc3n2Cc2ccc(F)cc2)cc1	-97%	8%	nt	nt	nt	23µM*
NC[C@H]1O[C@H](O[C@H]2[C@H](O[C@@H]3O[C@H](CO)[C@@H](O)[C@H]3O)C(O)[C@H](N)C[C@@H]2N)[C@H](N)[C@@H](O)[C@@H]1O (some centres undefined)	-9%[21.1 µM]	nt	nt	nt	nt	-15%[21.1 µM]
Oc1c(/C=C/C=C/C=Nc2ccccc2)sc(=S)n1Cc1ccccc1	21µM*	nt	?	0	-3	?
Cc1ccc2nc(SCC(=O)Nc3cc(C(F)(F)F)ccc3N3CCOCC3)[nH]c2c1	0.82µM*	4%	-16%	29	-3	0.82µM*
COC(=O)c1cc2oc(C)cc2n1Cc1ccc(Br)cc1F	-22%	0%	nt	nt	nt	-4%
CCCCn1c(=O)[nH]c(=O)c2c1ncn2Cc1ccco1	-6%	1%	-8%	18	-8	3%
O=C(NN=Cc1ccccc1O)C(O)c1ccccc1 (centres undefined)	21µM*	nt	nt	127	-15	?
COC(=O)c1ccccc1S(=O)(=O)NNC(=O)c1ccccc1-n1cccc1	4%	1%	29%	7	3	-3%
C[c-]1[c-](C)[c-](C)[c-](C)[c-]1C.[Fe].c1cc2nccc(N3CCCC3)[c-]2c1 (centres undefined)	6.5µM*	7.9µM*!	?	0	-9	8.2µM*!
CC1=NNC(=O)/C1=C\c1cn(-c2ccccc2)nc1-c1cccs1	2.6µM*	8%	?	-96*	1	2.6µM*
COc1ccccc1OCCCCn1c(C2CC(=O)N(c3ccccc3Cl)C2)nc2ccccc21 (centres undefined)	-26%	8%	nt	nt	nt	?
CC1CCc2nc3ccccc3c(C(=O)OCC(=O)N3CCc4ccccc43)c2C1 (centres undefined)	5.8µM*	-2%	18µM*	23	5	8.2µM*
C/C=C/c1ccc(OCCCNCC(C)O)c(OC)c1 (centres undefined)	?	2%	10%	-10	15	?
COc1ccc(Nc2cc(C(=O)NCc3ccco3)c3ccccc3n2)c(OC)c1	23µM*	7%	?	9	24	?
CCCCC(=O)Nc1ccc(S(=O)(=O)N2CCCCC2c2cccnc2)cc1 (centres undefined)	13µM*	4%	-16%	0	5	18µM*
COC(=O)[C@H](C)N(Cc1ccc(Cl)c(Cl)c1)S(=O)(=O)CCN1CCCC1	?	0%[56.1 µM]	-21%	-26	8	?
O=C(CCNS(=O)(=O)c1ccccc1)N1CCC(Cc2ccccc2)CC1	?	2%	?	-50*	-11	?
CSc1cccc(NC(=O)CN(c2cccc(C)c2)S(C)(=O)=O)c1	?	5%	-6%	-16	15	18µM*
O=C(Nc1ccccc1Cl)c1ccc(Cl)cc1Cl	-24%	6%	?	-4	7	-22%
CCOC(=O)N1CCN(C(=O)c2cccn3c(=O)c4cc(Cl)ccc4nc23)CC1	-9%	4%	-5%	25	-10	11%
COc1ccc(C2CC(c3cccs3)=NN2C(=O)CSC2=NCCS2)cc1 (centres undefined)	?	4%	1%	-81*	-1	-41%
Cc1ccccc1N1C(=O)C2CCCN2C1=S (centres undefined)	?	3%	16%	-8	26	-29%
SMILES	TDP1 cell noCPT	TDP1 block	ELG1 repair inh	IL-1B inflam inh	Giardia killer	TDP1 cell CPT
NC(=O)c1cccc(Nc2nc(C(N)COCc3ccccc3)cs2)n1 (centres undefined)	?	nt	nt	-26	nt	18µM*
Nc1ccccc1S(=O)(=O)Nc1cccc2cccnc12	nt	21%	nt	nt	nt	nt
COCCn1c(=O)cnc2cnc(Oc3ccccc3)nc21	-20%	nt	nt	nt	nt	?
Cc1[nH]c2ccc(C(=O)N3CCC(C(N)=O)CC3)cc2c1C	5%	0%	?	-13	6	8%
CCn1c(-c2ccccc2)c[nH]c1=S	?	1%	4%	11	-12	-21%
CCOC(=O)c1c(NC(=O)C(NCCN(C)C)c2ccccc2)sc2c1CCCC2 (centres undefined)	2.1µM*	1%[0.0935 µM]	-2%	-108*	-17	0.65µM*
COc1cc(NC(=O)CSc2nc(-c3ccc(C(C)C)cc3)no2)cc(OC)c1	?	5%	nt	nt	nt	-15%
Cn1nc(C(C)(C)C)cc1NC(=O)C1(C)CCN1C(=O)C1(c2ccccc2)CC1 (centres undefined)	?	nt	nt	0	nt	?
CC(C)(C)OC(=O)N1CCC(c2c(C(=O)NCc3ccccc3)cnn2-c2ccc(F)cc2)CC1	18µM*	3%	nt	nt	nt	23µM*
COc1ccccc1C(c1nnnn1C(C)C)N1CCN(C(=O)c2ccco2)CC1 (centres undefined)	-10%	10%	2%	-13	14	-14%
CCC(=O)N1CCN(c2ccccc2NC(=O)COc2cc(C)ccc2C(C)C)CC1	23µM*	1%	?	-95*	9	16µM*
Cc1ccc(S(=O)(=O)N2Cc3ccccc3CC2C(=O)N(C)C)cc1 (centres undefined)	-7%	nt	nt	12	nt	-23%
O=C(COCc1cc(-c2cccs2)on1)Nc1ccc(OC(F)(F)F)cc1	-19%	0%	nt	nt	nt	-18%
